Reference: PubChem BioAssay AID602290 (National Center for Advancing Translational Sciences (NCATS), 2012)
Calls of active or inactive are those of the source.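 How the source made its calls: active means fold change shows a rise in VEGF expression relative to GAPDH, above the control level; inconclusive means expression about equal to the control; inactive means no rise in relative expression.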

Test: qHTS Assay for Agonists of the Relaxin Receptor RXFP1: VEGF expression
Settings: THP1 cells, VEGF mRNA qRT-PCR, 2 h; hits give high values
Source text: The relaxin hormone is involved in the variety of biological functions in normal tissues and diseases. The role of relaxin is well-established in female reproduction and parturition, mammary gland and endometrial development, maintenance of myometrial quiescence during pregnancy. Relaxin signaling through its G protein-coupled receptor (GPCR) RXFP1 results in ECM remodeling through regulation of collagen deposition, cell invasiveness, proliferation and overall tissue homeostasis. […] Recombinant human relaxin (rhRlx) is currently being tested in clinical trials as a protective agent in congestive heart failure, in treating severe preeclampsia, and as an anti-fibrotic agent in systemic sclerosis.
Upon relaxin binding RXFP1 activation leads to the activation of adenylate cyclase (AC) via Gs. cAMP will activate PKA, which phosphorylates many signaling proteins. Thus, detection of cAMP increase is an easy and reliable indication of relaxin receptor activation. To screen for agonists of the relaxin receptor, a HEK293T cell line stably transfected with RXFP1 was used. RXFP1 activation was assayed by changes in cAMP levels as detected with a time-resolved fluorescence energy transfer (TR-FRET) cAMP detection kit.
After the primary screen and SAR work, a probe and its analogs were tested in this selectivity assay. THP1 cells (human acute monocytic leukemia cell line) were used to analyze the stimulation of VEGF gene expression after treatment with relaxin or compounds. The VEGF stimulation in these cultured […] cells is a well-established property of relaxin.
NIH Chemical Genomics Center [NCGC]
NIH Molecular Libraries Probe Production Centers Network [MLPCN]
Assay Submitter (PI): Alexander Agoulnik
400,000 THP1 cells (0.4 mL at 1x10^6 cells/mL) in test media (RPMI-1640 without phenol red, 0.5% FBS, 1x Pen/Strep, 0.05 mM of 2-mercaptoethanol) were seeded in each well on a 24-well plate. After 24 hours incubation at 37 degrees C, 5% CO2, relaxin or compounds were added for 2 hours. The cells were harvested and RNA was extracted by the Trizol (Invitrogen, Carlsbad, CA) method according to manufacturers' instructions. cDNA was synthesized by using Verso cDNA kit (Thermo Scientific, Waltham, MA) according to manufacturer's protocol. Quantitative real time RT-PCR for VEGF and GAPDH gene expression was done using a Roche LightCycler 480 (Roche Diagnostics, Indianapolis, IN) with the appropriate set of primers and probes spanning different exons. The relative fold change in VEGF mRNA level was calculated by the comparative Ct (2- Ct) method using GAPDH expression for normalization of RNA.

SMILES | fold change
CCCOc1ccccc1C(=O)Nc1ccccc1C(=O)Nc1cccc(S(=O)(=O)C(F)(F)F)c1 | 1.53 (active)
O=C(O)c1cc(-c2ccccc2)nn1CC1CC(c2cccnc2)=NO1 (centres undefined) | 1.01 (inactive)
COc1ccccc1C(=O)Nc1ccccc1C(=O)Nc1cccc(S(=O)(=O)C(F)(F)F)c1 | 1.41 (active)
CC(C)Oc1ccccc1C(=O)Nc1ccccc1C(=O)Nc1cccc(S(=O)(=O)C(F)(F)F)c1 | 2.79 (active)
COc1ccccc1C(=O)Nc1ccccc1C(=O)Nc1cccc(SC(F)(F)F)c1 | 1.15 (active)
O=C(Nc1cccc(S(=O)(=O)C(F)(F)F)c1)c1ccccc1NC(=O)c1ccccc1OCC(F)(F)F | 1.24 (active)
CCOc1ccccc1C(=O)Nc1ccccc1C(=O)Nc1cccc(C(F)(F)F)c1 | 1.93 (active)
CCOc1ccccc1C(=O)Nc1ccccc1C(=O)Nc1cccc(S(=O)(=O)C(F)(F)F)c1 | 2.33 (active)
CCCCOc1ccccc1C(=O)Nc1ccccc1C(=O)Nc1cccc(S(=O)(=O)C(F)(F)F)c1 | 1.57 (active)
